Compound activity from PubChem.
NTMT1 inhibitor = blocks human N-terminal methyltransferase 1 activity | Potency, µM (titrated, usually from 114 µM), for inactives: top-dose activity change, negative = inhibition, most hits filed as inhibitors | 59,000 tested, 2.5% active | NTMT1 MTase-Glo SAH luminescence, purified enzyme | AID 1645870 | Q9BV86;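 also: potency is read from the fitted curve at half-maximal effect; plate controls were DMSO vehicle for no effect and no enzyme for full effect; nearly all actives have a fitted effect of over 65% in size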
Target sequence (Q9BV86 whole entry, looked up): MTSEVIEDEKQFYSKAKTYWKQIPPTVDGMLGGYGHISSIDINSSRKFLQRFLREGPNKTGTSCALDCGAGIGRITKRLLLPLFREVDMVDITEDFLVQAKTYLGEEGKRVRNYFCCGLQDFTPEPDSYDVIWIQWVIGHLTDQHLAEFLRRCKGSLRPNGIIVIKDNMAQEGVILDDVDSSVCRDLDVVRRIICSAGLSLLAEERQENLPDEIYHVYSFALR
HTT promoter inh = HTT promoter inhibition; AID 1508623; HEK293 HTT promoter firefly luciferase reporter, 24 h; 48,000 tested, 0.93% active; Potency, µM (top dose mostly 57.5 µM), without a hit: at the highest dose activity change, negative = inhibition, actives largely listed as inhibitors; also: potency is read from the fitted curve at half-maximal effect; nearly all actives have a fitted effect of over 50% in size
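Quantitative HTS used concentration series of up to 57.5 uM final on HEK293 luciferase reporter cells, 24 h at 37 degrees C. Readout was Dual-Glo firefly luminescence.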
GALC G270D up = enhancers of human galactocerebrosidase G270D mutant activity in cells | P54803 | AID 1159614 | 45,000 tested, 0.1% active | 145M-Twi-hGALC-G270D cells (Twitcher mouse brain line with human GALC G270D), HMU-beta-Gal fluorescence, 48 h | Potency, µM (doses to about 57.5 µM), usual class: activators; also: potency is read from the fitted curve at half-maximal effect; 0% is about no effect; nearly all actives have a fitted effect of over 65% in size
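Fluorescence readout: HMU-β-gal cleavage by mutant GALC (0.1 mM final, citrate/phosphate pH 5.2 with 1 mg/mL taurocholate), stopped with carbonate/bicarbonate plus Triton X-100. Cells: murine Twitcher 145M-Twi expressing human G270D GALC; qHTS for activators.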
HTT-AS act = activators of huntingtin-antisense promoter activity | 48,000 tested, 0.24% active | HEK293 HTT-AS promoter firefly luciferase reporter, 24 h; response scale: percent change from vehicle, -100% = no light | Potency, µM (doses to about 57.5 µM), for inactives: at the highest dose activity change, positive = activation, actives largely listed as activators; also: potency is read from the fitted curve at half-maximal effect; nearly all actives have a fitted effect of over 55% in size
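HEK293 Fluc reporter, 2,500 cells/well, 24 h pre-culture; cpds up to 57.5 uM final, 24 h 37 degrees C; Dual-Glo, 10 min RT; normalized vehicle = 0%, zero RLU = -100%.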
USP2 K63 confirm = confirmation of human USP2a inhibitors with K63 diubiquitin substrate; shares compounds with NTMT1 inhibitor; USP2 cleavage of DiUb K63-3IQF, fluorescence kinetic; Potency, µM (highest dose often 57.5 µM), for inactives: at the highest dose activity change, negative = inhibition, hits mostly inhibitors; 30 tested, 80% active; AID 652172
Casp6 inh = selectivity of USP2a inhibitors: human caspase-6 inhibition. activity change, negative = inhibition, % at 46.1 µM. 30 tested, under 10 active. AID 652277. Caspase 6 enzyme, Caspase-Glo 6 luminescence. shares compounds with NTMT1 inhibitor
Target sequence (P55212 whole entry, looked up): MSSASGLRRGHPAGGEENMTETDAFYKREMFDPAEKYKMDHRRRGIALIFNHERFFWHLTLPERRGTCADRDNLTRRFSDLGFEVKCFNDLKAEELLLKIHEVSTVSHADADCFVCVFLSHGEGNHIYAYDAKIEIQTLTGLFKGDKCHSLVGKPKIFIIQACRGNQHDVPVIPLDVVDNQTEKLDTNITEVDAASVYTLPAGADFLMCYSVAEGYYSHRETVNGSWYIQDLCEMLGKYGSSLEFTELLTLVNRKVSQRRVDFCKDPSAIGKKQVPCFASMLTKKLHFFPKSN
NNMT counter = counter-screen for NTMT1 inhibitors: human NNMT inhibition; NNMT MTase-Glo luminescence, SAH detection; 120 tested, 10% active; Potency, µM (series often up to 57.1 µM), for inactives: at the highest dose activity, negative = inhibition, most hits filed as inhibitors; shares compounds with NTMT1 inhibitor
The depositor's hits bear a star; i = inactive; ? = inconclusive; · = not tested or not shown; [ ] = another dose, or the depositor's remark. Compounds with a hit are over-represented: about 2.7% of the library has one in this group of screens. Calls follow the shape of the dose curve; as a rule, active = well fitted curve in the direction sought with a large enough effect; inconclusive = small, poorly fitted or top-dose-only effect, or another doubt; inactive = no such curve, though single readings can be large; an effect the other way counts as inactive or inconclusive.

SMILES	NTMT1 inhibitor	HTT promoter inh	GALC G270D up	HTT-AS act	others
O=C(NCCc1nc2ccccc2n1CCOc1ccc(F)cc1)C1CCCCC1	19%	·	·	·
Cc1cc(NC(=O)c2cc(-c3ccc(Cl)cc3)on2)nn1Cc1ccc(Cl)cc1	-5%	-26%[11.5 µM]	i	-33%
Cc1cc(NS(=O)(=O)c2ccc(NC(=O)Cc3ccc(C)c(C)c3)cc2)no1	8%[57.5 µM]	·	·	·
NC(=O)c1cccc(-c2cc(OC(=O)NC3CCCCC3)ccc2O)c1	?	·	·	·	NNMT counter=-18%
Oc1ccc(Cl)cc1Cc1cc(Cl)ccc1O	?	?	i	-94%
O=C(Nc1ccc(S(=O)(=O)Nc2nccs2)cc1)c1ccc2ccccc2c1	?	·	·	·	USP2 K63 confirm=3.9µM*;Casp6 inh=-26
CS(=O)(=O)Nc1ccc(-c2nc3ccccc3s2)cc1	-12%	0%	i	?
CC(=O)OC[C@@]12[C@H](O)C[C@@H](C)[C@]3(C[C@@H](c4ccoc4)OC3=O)[C@H]1C[C@H](O)C[C@]21CO1	7%[29.8 µM]	·	·	·
Cc1ccc(S(=O)(=O)Nc2ccc(Cl)cc2C(=O)Nc2nc(-c3ccccc3)cs2)cc1	?	·	·	·	USP2 K63 confirm=1.2µM*;Casp6 inh=0
OCCn1cc(-c2cnc3nnn(Cc4ccc5ncccc5c4)c3n2)cn1	-2%[57.5 µM]	0%	·	5%	NNMT counter=-19%
Cc1ccc(S(=O)(=O)Nc2ncccc2C(=O)Nc2nc(-c3ccccc3)cs2)cc1	·	·	·	·	USP2 K63 confirm=3.4µM*;Casp6 inh=-4
CN(C)c1ccc(CNC(=O)C2CCCN(S(=O)(=O)c3ccc4c(c3)oc(=O)n4C)C2)cc1 (stereo unspecified)	-25%	-10%	i	-11%
CCOc1cc2ncc(C#N)c(Nc3ccc(F)c(Cl)c3)c2cc1NC(=O)/C=C/CN(C)C	1.1µM*	·	·	·	NNMT counter=16µM*
CC(C)c1ccc2c(c1)C(=O)CC1[C@@](C)(C(=O)O)CCC[C@]21C (stereo partly specified)	-17%[29.8 µM]	·	·	·
Cc1ccc(-c2ccc3ncc4c(c3n2)n(C2CCN(C(=O)[C@H](C)O)CC2)c(=O)n4C)cn1	16µM*	·	·	·	NNMT counter=?
O=C1CCCC2=C1C(c1ccc(F)cc1)N=C(Nc1nc3ccccc3o1)N2 (stereo unspecified)	6%	·	·	·
CC1(C)CC[C@]2(C(=O)O[C@@H]3O[C@H](CO)[C@@H](O)[C@H](O)[C@H]3O)CC[C@]3(C)C(=CCC4[C@@]5(C)C[C@@H](O)[C@H](O)[C@](C)(C(=O)O)C5CC[C@]43C)C2C1O (stereo partly specified)	15%[12.6 µM]	·	·	·
CC(=O)Nc1cc(C(=O)Nc2ccc3c(c2)N(C)C(=O)c2ccccc2S3)ccc1C	0%	-7%	i	-20%
Cc1cc(F)ccc1S(=O)(=O)Nc1cnccc1C(=O)Nc1nc(-c2ccccc2)cs1	18%	·	·	·	USP2 K63 confirm=1.9µM*;Casp6 inh=3
Cc1ccc(Sc2ccc(N3CCC(C(=O)Nc4cc(C)cc(C)c4)CC3)nn2)cc1	14%	2%	i	-12%
Cc1ccc(S(=O)(=O)Nc2cc(C(F)(F)F)ccc2C(=O)Nc2nc(-c3ccccc3)cs2)cc1	?	·	·	·	USP2 K63 confirm=1.7µM*;Casp6 inh=-15
COc1cc2nc(N3CCN(C(=O)c4ccco4)C4CCCCC43)nc(N)c2cc1OC (stereo unspecified)	?	·	·	·	NNMT counter=24%
CCc1cnc2c(c1SCC(=O)N1CCCCC1)c(=O)n(C)c(=O)n2C	-1%	-10%	i	-10%
COc1ccc([S+](=O)([O-])Nc2ccc(-c3nc4ccccc4[nH]3)cc2)cc1OC	16%	·	·	·
COc1ccccc1NC(=O)Nc1ccc2ccccc2c1	-9%[57.5 µM]	·	·	·	NNMT counter=-14%
COc1ccc(N2CCN(c3ccc(-c4nc(-c5cccc(C)c5)no4)cc3[N+](=O)[O-])CC2)cc1	34%	25%	i	21%
